Data as given in PubChem BioAssay (NCI).
“And” between values parts separate entries of the source, which are not always exact repeats. Identical values can stand only once. The panel holds about 83,000 compounds, 20% with a hit somewhere; the sample as a whole holds those more often.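 Each cell line was grown in a 96-well plate and treated with one concentration of compound for 48 hours. Values below 10 were considered active.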 A number with no mark means an inactive call. The source made the active and inactive calls.

Columns and labels:
Test in all cases: NCI-60 one-dose screen, 48 h (100 = growth as untreated, 0 = no growth, -100 = all killed)
Conditions in all cases: 10 µM unless noted
SK-MEL-2 melanoma = test system: SK-MEL-2 melanoma
EKVX NSCLC = test system: EKVX NSCLC
SN12C renal = test system: SN12C renal
UO-31 renal = test system: UO-31 renal
TK-10 renal = test system: TK-10 renal
ACHN renal = test system: ACHN renal
CAKI-1 renal = test system: CAKI-1 renal
A498 renal = test system: A498 renal
HL-60(TB) leukemia = test system: HL-60(TB) leukemia
CCRF-CEM leukemia = test system: CCRF-CEM leukemia
MOLT-4 leukemia = test system: MOLT-4 leukemia
SR leukemia = test system: SR leukemia
RPMI-8226 leukemia = test system: RPMI-8226 leukemia
OVCAR-8 ovarian = test system: OVCAR-8 ovarian
OVCAR-5 ovarian = test system: OVCAR-5 ovarian
OVCAR-4 ovarian = test system: OVCAR-4 ovarian
SK-OV-3 ovarian = test system: SK-OV-3 ovarian
OVCAR-3 ovarian = test system: OVCAR-3 ovarian
HS 578T breast = test system: HS 578T breast
IGROV1 ovarian = test system: IGROV1 ovarian

Compound | growth (SK-MEL-2 melanoma) | growth (EKVX NSCLC) | growth (SN12C renal) | growth (UO-31 renal) | growth (TK-10 renal) | growth (ACHN renal) | growth (CAKI-1 renal) | growth (A498 renal) | growth (HL-60(TB) leukemia) | growth (CCRF-CEM leukemia) | growth (MOLT-4 leukemia) | growth (SR leukemia) | growth (RPMI-8226 leukemia) | growth (OVCAR-8 ovarian) | growth (OVCAR-5 ovarian) | growth (OVCAR-4 ovarian) | growth (SK-OV-3 ovarian) | growth (OVCAR-3 ovarian) | growth (HS 578T breast) | growth (IGROV1 ovarian)
COC(=O)C1=CCCN(C)C1 | 106% and 30.5% | 97.8% and 98.7% | 107% and 105% | 80.4% and 94% | 106% and 103% | 96.9% | 93.7% and 102% | 97.8% and 112% | 108% and 122% | 102% | 105% and 97.6% | 99.7% and 110% | 106% | 105% | 94.9% | 107% and 101% | 111% and 110% | 120% and 118% | 104% and 117% | –
CC[C@H](C)[C@H](NC(=O)[C@H]1CCCCN1C)C(=O)N(C)[C@H](C[C@@H](OC(C)=O)c1cccc(C(=O)N[C@@H](Cc2ccccc2)C[C@H](C)C(=O)OC)n1)C(C)C | 22.1% | 53.4% | 29.8% | 40.7% | 34.4% | 24.6% | 25.4% | -5.01% (active) | -42.9% (active) | 14.4% | 13.6% | 12.2% | 20% | 12% | 39% | – | 13.8% | -18.1% (active) | 19.9% | 29%
C[C@H](O)CCC(=O)c1ccoc1 | 110% | 104% | 96.9% | 98.9% | 103% | 114% | 101% | 103% | 99.4% | 98.1% | 98.2% | – | 97.8% | 97.7% | 106% | 117% | 113% | 109% | 97.1% | 113%
CN(C)C(=S)SSC(=S)N(C)C | 109% and 108% | 69.4% and 92.7% | 106% and 94.8% | 79.1% and 80.5% | 106% and 101% | 100% | 90.9% | 95.1% | 113% | 68% and 91.5% | 92.3% | – | 85.6% and 70% | 95.4% and 104% | 97.4% and 110% | 107% and 106% | 122% and 113% | 88.5% and 112% | 101% and 112% | 99.1%
O=C(Cc1ccccc1)c1ccccc1 | 110% | 103% | 106% | 90.2% | 95.5% | 107% | 101% | 63.6% | 103% | 7.63% (active) | – | 100% | 85.4% | 108% | 108% | 99.3% | 113% | 106% | 90.3% | 110%
C[C@]12CCC3[C@@H](C[C@@H]4SC(Nc5ccccc5)=N[C@@]45CC(=O)CC[C@]35C)[C@@H]1CCC2=O (some centres undefined) | 6.9% (active) | 49.4% | -8.78% (active) | -89% (active) | -4.55% (active) | -62.4% (active) | -45.6% (active) | 63.7% | 6.25% (active) | 3.23% (active) | -5.8% (active) | -5.37% (active) | -14.8% (active) | -5.35% (active) | 31.2% | – | 56.9% | -9.98% (active) | 41% | -11.3% (active)
Cc1ccc(NC2=N[C@]34CC(=O)CC[C@]3(C)[C@H]3CC[C@]5(C)C(=O)CC[C@H]5[C@@H]3C[C@@H]4S2)c(C)c1 | 72.6% | 51.9% | 26.2% | 34.3% | 63.3% | 32.3% | 49.8% | 66.7% | 9.29% (active) | 7.99% (active) | -0.311% (active) | -0.627% (active) | -3.52% (active) | 31.7% | 59.1% | – | 78.5% | -6.33% (active) | 45.3% | 17.7%
CCCC(C)SP(=S)(SC(C)CCC)SC(C)CCC (centres undefined) | 107% | 96.7% | 108% | 93% | 104% | 113% | 104% | 113% | 106% | 103% | – | 110% | 105% | 107% | 112% | – | 108% | 98.5% | 108% | –
O=c1[nH]c(=O)[nH]c(=O)[nH]1 | 66.7% | 110% | 120% | 95.3% | 140% | 161% | 92.7% | 129% | 88.8% | – | 80.8% | 104% | 60.1% | 106% | 103% | 119% | 110% | 119% | 95.7% | 68.2%
CO/N=C1\CC[C@]2(C)[C@H]3CC[C@]4(C)C(=O)CC[C@H]4[C@@H]3C[C@@H]3SC(N)=N[C@@]32C1 | 96.5% | 91.8% | 107% | 77.9% | 116% | 100% | 74.3% | 98.9% | 91.9% | – | 86.1% | 71.8% | 93.2% | 105% | 105% | 90.9% | 122% | 85.5% | 102% | 101%
Cn1cc(-c2csc(-c3cn(CCCCN4CCOCC4)c4ccc(F)cc34)n2)c2cccnc21 | 78.7% | 72.7% | 72.2% | 44.4% | 75.4% | 86.3% | 76.1% | 46.7% | 76.2% | – | 46.7% | 37% | 49% | 81.3% | 79.5% | – | 84% | 90% | 41.1% | 65.4%
Cc1cc(N(CCCl)CCCl)ccc1/C=N\NC(=O)c1cccnc1 | 77.4% and 114% | 97.9% and 95.8% | 67.8% and 75.5% | 80.3% and 83.4% | 89.2% and 103% | 72.6% and 84% | 36.2% and 41.5% | -85.4% (active) and -89.4% (active) | 60% | – | 49.6% and 60.5% | 23.4% and 54.5% | 85.7% and 86.1% | 88.4% and 80.2% | 33.9% and 74% | 93.2% and 80.5% | 74.2% and 102% | 104% and 101% | 98.3% and 103% | 79.9% and 82.6%
O=C(O)CNCP(=O)(O)O | 98.5% | 106% | 101% | 72.8% | 108% | 123% | 100% | 117% | 95.8% | – | 92.4% | 95.3% | 99.1% | 104% | 120% | 111% | 113% | 119% | 121% | 106%
